# Data as given in PubChem BioAssay (NCATS).
# Several values for one entry are separate records, joined by “and”; a condition that tells them apart may be missing. Identical values can stand only once. Records with an inconclusive call do not appear. Unmarked numbers belong to inactive results. Activity calls are given as the source filed them. Calls come from the whole dose curve; as a rule, active = well fitted curve in the direction sought with a large enough effect; inconclusive = small, poorly fitted or top-dose-only effect, or another doubt; inactive = no such curve, though single readings can be large; an effect the other way counts as inactive or inconclusive.
# Legend:
# Furin (Homo sapiens) = Furin (Homo sapiens) (UniProt P09958); test: Furin counterscreen qHTS for Zika virus inhibitors (AID 1347149);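 note: purified recombinant full-length human furin enzyme at 5 nM; fluorescence gain from furin cutting a BOC-RVRR-AMC peptide substrate over 15 min; top concentration of the series differs between compounds; plate controls were no-inhibitor control for no effect and no-enzyme control for full effect; nearly all actives have a fitted effect of over 70% in size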
# Chain of Furin (Homo sapiens) (P09958 whole entry, looked up): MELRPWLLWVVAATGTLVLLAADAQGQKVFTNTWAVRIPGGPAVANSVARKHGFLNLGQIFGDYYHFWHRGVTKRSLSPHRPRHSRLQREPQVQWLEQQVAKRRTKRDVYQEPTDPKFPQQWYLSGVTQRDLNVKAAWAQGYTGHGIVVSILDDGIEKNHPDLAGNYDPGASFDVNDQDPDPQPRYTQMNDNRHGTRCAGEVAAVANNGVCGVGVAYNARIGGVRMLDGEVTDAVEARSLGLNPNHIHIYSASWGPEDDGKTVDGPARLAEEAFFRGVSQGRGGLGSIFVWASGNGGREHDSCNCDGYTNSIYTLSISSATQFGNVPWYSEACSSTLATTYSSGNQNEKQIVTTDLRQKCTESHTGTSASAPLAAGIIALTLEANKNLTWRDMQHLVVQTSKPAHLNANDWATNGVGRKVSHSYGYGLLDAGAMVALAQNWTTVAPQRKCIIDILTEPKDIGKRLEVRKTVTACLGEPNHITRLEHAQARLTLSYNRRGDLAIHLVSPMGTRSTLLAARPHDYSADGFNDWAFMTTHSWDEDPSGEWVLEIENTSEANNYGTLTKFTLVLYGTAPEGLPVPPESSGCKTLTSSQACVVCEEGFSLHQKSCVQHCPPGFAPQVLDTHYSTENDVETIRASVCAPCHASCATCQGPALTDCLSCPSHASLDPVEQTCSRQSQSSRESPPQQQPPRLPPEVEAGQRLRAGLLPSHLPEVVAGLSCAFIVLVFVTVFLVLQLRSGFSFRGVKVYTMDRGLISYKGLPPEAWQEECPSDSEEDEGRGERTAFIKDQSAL
# How it was run: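 Fluorogenic cleavage of BOC-RVRR-AMC (2 microM final, Km ~15 µM) was monitored (ex 340, em 450 nm) at 37C after 15 min RT preincubation of 5 nM furin with compounds in HEPES pH 7.0 buffer with CaCl2 and Triton X-100. Percent inhibition was fitted to a 4-parameter Hill curve.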
# [1] = test system: Zika virus NS2B-NS3 protease (unlinked complex); test: Confirmatory screen GU AMC qHTS for Zika virus inhibitors (AID 1347153); conditions: Recombinant NS2B-NS3 protease, AMC substrate fluorescence; note: potency is the fitted concentration of half-maximal effect; nearly all actives have a fitted effect of over 70% in size
# How it was run: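 Unlinked enzyme 25 nM, Tris pH 8.0/0.01% Tween 20; cpd 15 min RT, dark; + AMC substrate 10 µM (Km 18.3 µM); 340/450 nm read at t0 and 15 min; % inhibition → 4-param fit.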
# [2] = Confirmatory screen GU Rhodamine qHTS for Zika virus inhibitors qHTS (AID 1347157); conditions: purified enzyme assay, Rhodamine110 substrate fluorescence, 15 min; note: potency is the fitted concentration of half-maximal effect; nearly all actives have a fitted effect of over 70% in size
# How it was run: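 Buffer 10 mM Tris-HCl pH 8.0, 0.01% Tween 20. Unlinked protease 25 nM; compound preincubation 15 min, RT, protected from light. Substrate Rhod110, 1.5 microM; ~15% conversion in 15 min.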
# [3] = ZIKV-mCherry secondary qHTS for Zika virus inhibitors (AID 1347158); note: top concentration of the series differs between compounds
# How it was run: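 Vero cells, 5,000/well, plated overnight at 37 °C, then compound added and infected with recombinant ZIKV-mCherry at MOI 1 for 48-72 h. PFA-fixed, Hoechst nuclear stain, high-content imaging; cells with mCherry intensity above 450 RFU scored infected, reported as percent infection.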
# [4] = Confirmatory screen NINDS Rhodamine qHTS for Zika virus inhibitors (AID 1347161); conditions: purified enzyme assay, Rhodamine110 substrate fluorescence, 15 min; note: potency is the fitted concentration of half-maximal effect; nearly all actives have a fitted effect of over 60% in size
# How it was run: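 In 10 mM Tris-HCl pH 8.0 containing 0.01% Tween 20, linked NS2B-NS3 protease (25 nM final) is exposed to test compounds for 15 min. Cleavage of 1.5 microM Rhodamine110 substrate is tracked by fluorescence over 15 min.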
# [5] = test system: Zika virus NS2B-NS3 protease (linked); test: 384 well plate NINDS AMC confirmatory qHTS for Zika virus inhibitors (AID 1347163); note: nearly all actives have a fitted effect of over 50% in size; note: potency is the fitted concentration of half-maximal effect
# How it was run: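 Linked protease 5/30/60 nM final; cpds up to 1 mM final, ~15 min preinc. Substrate Ac-VKTGKR-AMC 30 microM final. RT, dark, 25 min; FI ex 355/em 460; normalized to no-enzyme/no-inhibitor ctrls.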
# [6] = test system: Zika virus NS2B-NS3 protease (linked construct); test: 384 well plate NINDS Rhodamine confirmatory qHTS for Zika virus inhibitors (AID 1347164);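 note: fluorescence from protease cleavage of Ac-LKRR-rhodamine 110 substrate; nearly all actives have a fitted effect of over 65% in size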; note: potency is the fitted concentration of half-maximal effect
# How it was run: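 Fluorescence at 485/538 nm was measured 25 minutes after adding 10 microM Ac-LKRR-Rd substrate, in the dark at room temperature. The protease (5, 30 or 60 nM final) had been preincubated ~15 minutes with compound; aprotinin as control.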
# [7] = Tertiary RLuc qRT-PCR qHTS assay for Zika virus inhibitors (AID 1347169); note: nearly all actives have a fitted effect of over 55% in size; note: potency is the fitted concentration of half-maximal effect
# How it was run: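 Orthogonal cell-based readout: luminescence measured 1-1.5 hrs after adding live-cell Renilla substrate to Vero cells that had been infected with ZIKV-RLuc (MOI 1-2) post-compound, incubated 48-72 hrs at 37 degrees C.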
# [8] = test system: Zika virus NS2B-NS3 protease (linked construct); test: Confirmatory screen NINDS AMC qHTS for Zika virus inhibitors (AID 1347152); note: potency is the fitted concentration of half-maximal effect; nearly all actives have a fitted effect of over 70% in size
# How it was run: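 IC50s from 4-parameter Hill fits of percent inhibition, based on AMC fluorescence gain (340/450 nm) over 15 min with 10 microM Bz-Nle-KRR-AMC. Enzyme: 1 nM linked NS2B-NS3 in Tris-HCl pH 8.0; 15-min compound preincubation.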
# [9] = test system: Zika virus NS2B-NS3 protease (unlinked complex); test: Primary screen GU Rhodamine qHTS for Zika virus inhibitors: Unlinked NS2B-NS3 protease assay (AID 1347159); note: nearly all actives have a fitted effect of over 60% in size; note: potency is the fitted concentration of half-maximal effect
# How it was run: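 Compounds, tested up to 114 microM, were incubated for 15 minutes with 25 nM unlinked NS2B-NS3 protease at pH 8.0. Cleavage of 1.5 microM Rhodamine110 substrate was then followed by fluorescence for 15 minutes.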
# [10] = test system: Zika virus NS2B-NS3 protease (linked construct); test: Primary screen NINDS Rhodamine qHTS for Zika virus inhibitors (AID 1347160); note: nearly all actives have a fitted effect of over 55% in size; note: potency is the fitted concentration of half-maximal effect
# How it was run: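 Percent inhibition, normalized to uninhibited and enzyme-free controls, is fitted to a 4-parameter Hill equation. Fluorescence change comes from a 15-min cleavage of 1.5 microM bis-peptide Rhodamine110 substrate by 25 nM linked NS2B-NS3 at room temperature.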
# [11] = Vero cells viability qHTS for Zika virus inhibitors (AID 1347167); note: % is set by controls: 0 for no effect and ±100 for the full control effect
# How it was run: (§1)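 Cells seeded at 2.5 x 10^5 cells/mL in DMEM with 4% FBS and attached overnight at 37 degrees C, then exposed to compound for 24 to 48 hours. Viability read as ATP content by CellTiter Glo luminescence.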
# [12] = HepG2 cells viability qHTS for Zika virus inhibitors (AID 1347168); note: % is set by controls: 0 for no effect and ±100 for the full control effect
# How it was run: as §1
Structure (SMILES),Potency (Furin (Homo sapiens)),Potency [1],Potency [2],outcome [3],Potency [4],Potency [5],Potency [6],Potency [7],Potency [8],Potency [9],Potency [10],"activity change, negative = cytotoxicity [11]","activity change, negative = cytotoxicity [12]",outcome [11],outcome [12]
O=S(=O)(O)c1ccc2c(N=Nc3ccc(S(=O)(=O)O)c4ccccc34)c(O)c(S(=O)(=O)O)cc2c1,inactive,31.2 µM (active),10 µM (active),inactive,3.16 µM (active),63.1 µM (active) and 79.4 µM (active),15.8 µM (active) and 12.6 µM (active),inactive,,,,,,,
CC(=O)O[C@@H]1C[C@]2(C)[C@@]3(CCC4[C@@]5(C)CC[C@H](O[C@@H]6O[C@H](C(=O)O)[C@@H](O)[C@H](O[C@@H]7O[C@H](CO)[C@H](O)[C@H](O)[C@H]7O[C@@H]7O[C@@H](C)[C@H](O)[C@@H](O)[C@H]7O[C@@H]7OC[C@](O)(CO)[C@H]7O)[C@H]6O[C@@H]6O[C@H](CO)[C@H](O)[C@H](O)[C@H]6O)C(C)(C)C5CC[C@]42C)O[C@@H](O)[C@]12C3CC(C)(C)[C@@H](OC(=O)/C=C/c1ccc(O)c(O)c1)[C@@H]2OC(=O)/C=C/c1ccccc1 (stereo partly drawn),,7.42 µM (active),3.32 µM (active),,1.66 µM (active),,,,10.5 µM (active),3.16 µM (active),2.46 µM (active),-1.71% [at 8.96 µM],0.159% [at 8.96 µM],,
CCOc1c2c(c(OCC)c3ccccc13)C(=O)N(c1ccc(CC(=O)NS(=O)(=O)c3ccccc3)cc1)C2,inactive,44.1 µM (active),4.94 µM (active),,4.41 µM (active),inactive,inactive,,44.1 µM (active),3.98 µM (active),8.91 µM (active),,,inactive,inactive
CCCCS(=O)(=O)Nc1ncnc(OCCOc2ncc(Br)cn2)c1-c1ccc(Br)cc1,,,22.1 µM (active),,35 µM (active),,,inactive,,inactive,,,,,
NCc1ccc(OCCCc2sc(-c3ccc4c(c3)/C(=N/Nc3nc5ccccc5s3)CCC4)nc2C(=O)O)cc1,,,13.9 µM (active),,17.5 µM (active),,,inactive,,39.8 µM (active),inactive,,,,
COc1cccc(-n2nc(C(=O)O)cc2-c2ccc(C3CCCCC3)c(Cl)c2)c1,,12.4 µM (active),2.21 µM (active),,1.97 µM (active),,5.01 µM (active),18.6 µM (active),13.9 µM (active),1.78 µM (active),2.51 µM (active),,,inactive,inactive
O=C(O)c1ccc(CCCc2ccc(OCCc3ccc(F)cc3)cc2)o1,,49.4 µM (active),3.12 µM (active),,2.78 µM (active),5.01 µM (active),inactive,,44.1 µM (active),4.47 µM (active),3.98 µM (active),,,inactive,inactive
O=C(/C=C/c1c(C(=O)O)[nH]c2cc(Cl)cc(Cl)c12)Nc1ccccc1,inactive,44.1 µM (active),2.78 µM (active),inactive,2.48 µM (active),1.12 µM (active),8.91 µM (active),inactive,44.1 µM (active),3.55 µM (active),3.16 µM (active),,,inactive,inactive
CC1(C)CCC(C)(C)c2cc3c(cc21)Sc1ccccc1N=C3c1ccc(C(=O)O)cc1,,,1.56 µM (active),,1.75 µM (active),8.91 µM (active),4.47 µM (active),,7.84 µM (active),2.51 µM (active),2.24 µM (active),,,inactive,inactive
CC(C)c1cc2c(c(O)c1O[C@@H]1O[C@H](CO)[C@@H](O)[C@H](O)[C@H]1O)CC1(O)CCC(O)C(C)(C)C1CC2 (stereo partly drawn),,,17.1 µM (active),,7.64 µM (active),,,inactive,,20 µM (active),7.94 µM (active),,,inactive,inactive
Cc1nn(C)c(COc2ccc(N3CCN(S(=O)(=O)N(C)C)CC3)cc2)c1-c1cccc2c(CCCOc3cccc4ccccc34)c(C(=O)O)n(CCN3CCOCC3)c12,,,1.75 µM (active),,1.56 µM (active),,,inactive,,4.47 µM (active),inactive,,,,
CC(C)C(=O)c1cn(CC(=O)COc2ccc(Oc3ccccc3)cc2)c2ccc(C(=O)O)cc12,inactive,44.1 µM (active),8.79 µM (active),inactive,5.55 µM (active),44.7 µM (active),inactive,18.6 µM (active),44.1 µM (active),8.91 µM (active),8.91 µM (active),,,inactive,inactive
CC1C/C=C/C=C\CCCCC(O)C/C=C/C(=O)O1 (stereo not drawn),,,44.1 µM (active),,49.4 µM (active),,,inactive,,17.8 µM (active),inactive,,,,
